# A selection: hits, their analogues and other compounds. The true share with any hit is near 2.8%.
# PI5P4Ka inh: inhibitors of human PI5P4K alpha; 1.2% of 330,000 active; max response, %; AID 652105; P48426; PI5P4Kalpha enzyme, ADP-Glo luminescence, 60 min; stronger effect = lower value; active means max response of -50% or lower; inconclusive means between -30% and -50%; inactive means -30% or higher; further: value at the top dose of about 77 µM; on the % scale 0 is the no-effect control and ±100 the full control effect
#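 qHTS, 1536-well: enzyme/substrate mix, compound by pin tool, 5 microM ATP final; RT 60 min; ADP-Glo reagents 1 (45 min) then 2 (30 min); luminescence.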
# WRN helicase inh: WRN helicase (human) inhibition | Q14191 | Potency, µM (highest dose often 114 µM), inactives show at the highest dose activity change, negative = inhibition, actives largely listed as inhibitors | AID 651768 | 0.46% of 360,000 active | WRN helicase unwinding, fluorescent forked duplex, kinetic; further: potency means the concentration at half of the fitted maximal effect; on the % scale 0 is the no-effect control and ±100 the full control effect; nearly all actives have a fitted effect of over 55% in size
#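 Primary qHTS, 1536-well format. 20 nM WRN + compound, 15 min RT; start with 100 nM forked fluorophore/quencher duplex, 2 mM ATP (final); kinetic read ex 525/em 598 nm.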
# POLB inh: inhibitors of human DNA polymerase beta. P06746. Pol beta primer extension/strand displacement, fluorescence kinetic. Potency, µM (doses to about 114 µM), for inactives: at the top dose activity change, negative = inhibition, most hits filed as inhibitors. 1.3% of 340,000 active. AID 485314; further: potency means the concentration at half of the fitted maximal effect; on the % scale 0 is the no-effect control and ±100 the full control effect
#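 Preincubation: enzyme (10 nM) with compound, 15 min, RT. Reaction: substrate added to 50 nM final. Reads: 0 and 10 min. Analysis: normalized, Hill fit.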
# POLI inh: inhibitors of human DNA polymerase iota; Q9UNA4; 1% of 390,000 active; Pol iota fluorescent replication assay, 10 min; Potency, µM (doses to about 115 µM), inactives show top-dose activity, negative = inhibition, hits mostly inhibitors; further: potency means the concentration at half of the fitted maximal effect
# Target sequence (Q9UNA4 whole entry, looked up): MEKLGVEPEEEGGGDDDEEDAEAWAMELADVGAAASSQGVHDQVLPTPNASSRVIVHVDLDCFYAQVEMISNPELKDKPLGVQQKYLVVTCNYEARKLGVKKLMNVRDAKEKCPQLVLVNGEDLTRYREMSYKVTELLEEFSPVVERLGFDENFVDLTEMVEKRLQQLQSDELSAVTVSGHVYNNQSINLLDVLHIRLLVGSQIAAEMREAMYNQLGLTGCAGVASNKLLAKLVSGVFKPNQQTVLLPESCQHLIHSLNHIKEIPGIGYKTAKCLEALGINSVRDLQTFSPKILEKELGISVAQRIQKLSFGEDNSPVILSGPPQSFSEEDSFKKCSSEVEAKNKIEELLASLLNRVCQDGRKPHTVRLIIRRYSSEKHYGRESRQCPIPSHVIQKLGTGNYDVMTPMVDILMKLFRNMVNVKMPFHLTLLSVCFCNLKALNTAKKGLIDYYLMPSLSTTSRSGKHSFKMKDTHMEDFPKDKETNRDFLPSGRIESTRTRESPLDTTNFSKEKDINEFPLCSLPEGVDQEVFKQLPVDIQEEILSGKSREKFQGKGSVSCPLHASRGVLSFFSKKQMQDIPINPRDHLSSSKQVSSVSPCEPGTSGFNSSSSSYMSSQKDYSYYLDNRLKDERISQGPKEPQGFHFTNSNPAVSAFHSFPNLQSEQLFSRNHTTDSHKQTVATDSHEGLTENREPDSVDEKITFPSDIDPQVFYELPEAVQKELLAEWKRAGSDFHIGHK
#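 Pol iota at 10 nM preincubated 15 min with compounds at room temperature; reaction started with fluorescent substrate, 50 nM final. Fluorescence read kinetically at 0 and 10 min; buffer-only wells as negative control.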
# Pol eta inh: blocks human DNA polymerase eta activity; Q9Y253; recombinant Pol eta, fluorescent DNA replication assay; Potency, µM (highest dose often 114 µM), for inactives: at the top dose activity change, negative = inhibition, usual class: inhibitors; 1.2% of 390,000 active; AID 588591; further: potency means the concentration at half of the fitted maximal effect; on the % scale 0 is the no-effect control and ±100 the full control effect
#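 Pol eta at 10 nM preincubated with compounds 15 min at room temperature; reaction started with fluorescent substrate (50 nM final) and read kinetically at 0 and 10 min.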
# Pol kappa inh: DNA polymerase kappa (human) inhibition; purified Pol kappa, fluorescent DNA synthesis assay, 10 min; Potency, µM (titrated, usually from 107 µM), without a hit: at the highest dose activity, negative = inhibition, usual class: inhibitors; 0.53% of 400,000 active; further: potency means the concentration at half of the fitted maximal effect; on the % scale 0 is the no-effect control and ±100 the full control effect
#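 Kinetic fluorescence readout at 0 and 10 min followed reaction start with substrate at 50 nM final. Beforehand, enzyme (10 nM Pol kappa) stood 15 min with compound at room temperature; buffer-only wells were negative controls.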
# * marks the source's active call; other numbers are inactive results; ? = inconclusive; · = not tested or not shown; ! = not active in a repeat; [ ] = another dose, or the depositor's remark. Unless noted, the call rests on the fitted dose curve; in most records, active means well fitted curve in the direction sought with a large enough effect; inconclusive means small, poorly fitted or top-dose-only effect, or another doubt; inactive means no such curve, though single readings can be large; an effect the other way counts as inactive or inconclusive.
SMILES,PI5P4Ka inh,WRN helicase inh,POLB inh,POLI inh,Pol eta inh,Pol kappa inh
CCOc1ccc(NC(=O)CN(C)C(=O)c2cc(-c3ccco3)nc3ccccc23)cc1OCC,1,-4%,·,24%,-9%,0%
CCOC(=O)c1ccc(-c2ccc(/C=C(\C#N)C(=O)Nc3cccc(C)c3)o2)cc1,·,·,25%,-9%,-7%,-8%[60.1 µM]
CCOc1ccc(NS(=O)(=O)c2ccc3[nH]cc(C(=O)NCc4ccccc4)c(=O)c3c2)cc1,·,·,11µM*,89µM*,?,-34%
CCn1c(SCC(=O)c2ccc(CNC(C)=O)o2)nnc1-c1cccs1,·,-15%[57.1 µM],45µM*,?,?,-28%
C=CCn1c(SCC(=O)NC2CCCC2)nc2scc(-c3ccco3)c2c1=O,-83*,?,25µM*,?,16µM*,?
CC(=O)Nc1cccc(NC(=O)Cc2cccs2)c1,?,-1%[11.6 µM],-13%,?,35µM*,-20%
O=C(Nc1cccc(-c2cc3ccccc3oc2=O)c1)c1ccc(Br)o1,-11,-12%,2%,?,?,-4%
Cc1[nH][nH]c(=O)c1C(c1ccc(-c2ccc(F)cc2)o1)c1c(C)[nH][nH]c1=O,4,11%,?,7.1µM*,-25%,-9%
CCOC(=O)c1ccc(NCc2cccnc2)cc1,3,14%,32%,11%,-19%,6%
CC1=NN(c2ccc([N+](=O)[O-])cc2)C(=O)C1,-15,?,·,78%,10%,-11%
O=C(CCCC(=O)N1CCc2ccccc21)N1CCc2ccccc21,-6,-4%[57.1 µM],34%,16%,-15%,-19%
O=C1CC(=O)N(C2CCCCC2)C(=O)N1c1ccccc1S(=O)(=O)Oc1ccccc1,-64*,-13%,·,·,·,·
Cc1ccccc1C(=O)Nc1ccc(C(=O)N/N=C/c2ccc(F)cc2)cc1,-7,-16%,40µM*,-6%,4%,-13%
Cc1c(C(=O)NCc2ccc(C(F)(F)F)cc2)sc(=O)n1Cc1ccc(S(=O)(=O)N(C)C)cc1,-2,8%[57.1 µM],·,·,·,·
Cn1nnnc1SCCNCc1ccccc1OCc1ccccc1,-2,-32%[57.1 µM],28µM*,14%,-6%,3%
O=C(O)c1ccc(N2Cc3ccccc3C2)cc1O,·,-28%,45µM*,?,5.6µM*,?
O=C(Cc1cccs1)NC1C(=O)N2C(C(=O)[O-])=C(C[n+]3ccccc3)CSC12 (stereo unspecified),·,·,·,·,·,3.5µM*
Cc1ccc(-c2csc(NC(=O)C3=NN(c4ccccc4)C(=O)CC3)n2)cc1,-1,-1%,18%,65%,-4%,-5%
COC(=O)C1(C(=O)OC)c2ccccc2N(S(=O)(=O)c2ccc(C)cc2)C1CC(=O)c1ccccc1 (stereo unspecified),4,-4%,·,·,·,·
COc1ccc(N2CSC3=C(C#N)C(c4cccs4)CC(=O)N3C2)cc1 (stereo unspecified),·,8%,28µM*,4%,1%,-5%
O=c1c(-c2ccccc2)nc2cnc(N3CCOCC3)nc2n1CCc1ccccc1,·,·,·,·,·,3%[60.1 µM]
CN(C)c1ccc(/C=C(\C#N)C(=O)NCc2ccco2)cc1,·,·,56µM*,·,·,·
COc1ccc(O)c(/C=N/NC(=O)c2ccc(CSc3nc(C)cc(C)n3)cc2)c1,-6,?,25µM*,?,?,?
Cc1ccc(C(=O)NCC(=O)OCC(=O)Nc2ccc3[nH]c(=O)[nH]c3c2)cc1,5,-10%,·,7%,-7%,1%
O=C1N/C(=N/S(=O)(=O)c2ccccc2)S/C1=C/c1cccnc1,-57*,-28%,9%,?,?,-5%
SMILES,PI5P4Ka inh,WRN helicase inh,POLB inh,POLI inh,Pol eta inh,Pol kappa inh
Cc1ccc(S(=O)(=O)ON2C(=O)c3ccccc3C2=O)c(C)c1,-25,45µM*,4%[57.1 µM],112%,-19%,2%
N#Cc1cnc(NCc2ccc(Cl)cc2Cl)nc1,3,-4%,-1%,25%,-21%,-9%
Cc1cc(N2CCN(c3cccc(C)c3C)CC2)n2cnnc2n1,·,·,0.16µM*,?,-17%,-28%
Cc1ccc(Nc2ncc3c(=O)[nH][nH]c(=O)c3n2)cc1,-61*,-6%,·,22%,2%,-23%
Cc1sc2nc(SCC(=O)Nc3ccc(S(N)(=O)=O)cc3)[nH]c(=O)c2c1C,4,2%[11.6 µM],25µM*,?,?,-16%
O=c1[nH]c(/C=C\c2cccs2)nc(O)c1[N+](=O)[O-],-66*,-25%,?,7%,?,-31%
O=C(N/N=C/c1cccs1)c1cc(-c2ccc(Cl)s2)[nH]n1,-3,-5%[11.6 µM],45µM*,?,?,-26%
COc1cccc(OC)c1-c1nn2c(-c3cc(-c4ccccc4)n[nH]3)nnc2s1,-66*,40µM*,?,28µM*,6.3µM*,28µM*
COC(=O)C1Sc2[nH]c(=O)sc2C2c3ccccc3OC(=O)C12 (stereo unspecified),-3,5%,18%,45%,8%,-7%
CCN(c1ccccc1C)S(=O)(=O)c1nnc(NC(=O)c2ccco2)s1,-9,-11%[11.6 µM],?,?,50µM*,?
CCn1c(SCC(=O)Nc2cccc(NC(C)=O)c2)nnc1-c1ccco1,-11,-6%,16%,167%,-9%,-22%
CC1(C)C(=O)Nc2ccccc2N1C(=O)COC(=O)C12CC3CC(CC(O)(C3)C1)C2,?,-5%[11.6 µM],20µM*,50µM*,14µM*,?
C/C(=N\NC(=O)c1ccc(CSc2nc(C)cc(C)n2)cc1)c1ccco1,1,9%,56µM*,103%,-8%,-24%
Cc1[nH]n(-c2ccccc2)c(=O)c1N=Nc1c(O)cc(S(=O)(=O)N(C)C)c2ccccc12,-8,-4%,·,30%,89µM*,-9%
Cc1ccccc1NC(=O)c1nc2nccc(C)n2n1,·,·,-4%,·,·,·
CCC1Cc2[nH][nH]c(=O)c2C(CC)O1 (stereo unspecified),-1,2%,·,·,·,·
Cc1ccc2cccc(OCC(=O)c3cc(C)n(Cc4ccco4)c3C)c2n1,·,·,11µM*,·,·,·
